This is one part of a sample in which hits are shown more often than they occur.
Tgondii IFNg: blocks Toxoplasma gondii growth in the presence of IFN-gamma | activity change, negative = inhibition, % (concentration not given with the values) | 69,000 tested, 3.8% active | Toxoplasma gondii growth in IFN-gamma-treated host cells; active compounds read low; in the data active = activity change below about -70%, passing the limit was not always enough;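 note: host cells are HeLa cells infected with Toxoplasma gondii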
Numbers without * were called inactive; i = inactive; ! = not active in a repeat.

SMILES	Tgondii IFNg
CN(C)Cc1cnc2n1CCN(C(=O)Cc1ccsc1)CC2	-3
O=C(CCSCc1ccc(Cl)c(Cl)c1)Nc1cccnc1	-25
Cc1cc(C)c2[nH]c(=O)c(CN3CCOC(CN)C3)cc2c1 (centres undefined)	-42
CCOc1ccccc1NC(=O)c1cnccn1	-46
Cc1ccc(S(=O)(=O)N(C)C[C@@H]2Oc3cc(C#CC4CCCC4)ccc3S(=O)(=O)N([C@@H](C)CO)C[C@@H]2C)cc1	-114*
COc1cccc(NC(=O)c2nc(Nc3ccc(C)cc3)c3ccccc3n2)c1	-88*
CCN(C(=O)c1cnc(NC)nc1)C1CCN(C)CC1	-1
O=C(c1nc(-c2cccc(F)c2)n2c1CCCCC2)N1CCN(c2ncccn2)CC1	6
FC(F)(F)c1cccc(CN(Cc2ccccn2)CC2CCCO2)c1 (centres undefined)	-10
CC1CCN(C(=O)c2csc(-c3ccc(N4CCCC4)nc3)n2)CC1	-47
O=C1CCc2cc(S(=O)(=O)NCCc3ccc(Cl)cc3)cc3c2N1CCC3	-3
COCCNC(=O)c1nc(Nc2cccc(C)c2)c2ccccc2n1	-33
C=CCOCC1c2c(ncn2C)CCN1CC1CC1 (centres undefined)	29
Cc1cccc(CNC(=O)c2c(O)c3cccnc3n(-c3cccc(F)c3)c2=O)c1	46
COc1cc2cc(C)c(SCC(=O)N3CC(=O)Nc4ccccc43)nc2cc1OC	9
Cc1cnn(Cc2nc(-c3ccc(NC(=O)c4ccc(C)c(F)c4)cc3)oc2C)c1	-13
Cc1ccoc1C(=O)N(Cc1ccccn1)CC(C)C	94
O=C(CCn1c(=O)sc2ccccc21)Nc1ccc(S(=O)(=O)N2CCCCC2)cc1	-88*
Cc1cc(C)cc(NC(=O)CC(=O)NCc2ccccc2)c1	-86*
CCn1ncc2c1C(COCC1CC1)N(C(=O)c1cscn1)CC2 (centres undefined)	3
Cc1ccsc1CNc1ccc(C(=O)NCC(O)CO)cc1 (centres undefined)	13
CCN1CCO[C@@H]2CN(C(=O)c3ccc(OC)c(Cl)c3)C[C@@H]2C1	-36
O=C(c1cccnc1)N1CCC(c2cc(=O)[nH]c(N3CCOCC3)n2)C1 (centres undefined)	49
COc1cc(CCC(=O)N2CCC3(CC2)Nc2ccccc2-n2cccc23)cc(OC)c1OC	-20
CN(C(=O)c1ncn2c1CN(CC1CC1)S(=O)(=O)c1ccccc1-2)c1ccccc1	-105*
SMILES	Tgondii IFNg
Cc1c(NC(=O)Cc2ccccc2)c(=O)n(-c2ccccc2)n1C	6
C[C@H]1CN([C@@H](C)CO)C(=O)CCCn2nncc2CO[C@H]1CN(C)Cc1cccc(C(F)(F)F)c1	-106*
CCN1CCC2(CC1)OC(=O)C(C)=C2C(=O)Nc1cc(Cl)c(OC)cc1OC	252
CCOc1ccc(-c2nc(CN3CCN(C(=O)NC4CCCCC4)CC3)c(C)o2)cc1	4
Cc1cc(C)c(NC(=O)CN2C(=O)CCc3cc(S(=O)(=O)N4CCCCC4C)ccc32)c(C)c1 (centres undefined)	-43
O=S(=O)(c1ccccc1)N1CCC2(CCCN2Cc2ccccc2F)C1 (centres undefined)	-9
O=C(Nc1ccc(F)cc1Cl)c1c(O)c2cccnc2n(-c2cccc(F)c2)c1=O	-45
CCc1ccc(CNC(=O)c2c(O)c3cccnc3n(-c3cccc(F)c3)c2=O)cc1	39
CN(C)CC1(O)CCCN(Cc2ccccc2OCC(=O)O)CC1 (centres undefined)	-13
COc1ccc(CN2CC3(COC(C(=O)CCN4CCOCC4)C3)c3ccccc32)cc1 (centres undefined)	-36
COc1ccc(OC)c(S(=O)(=O)Nc2ccc(-c3nc(-c4ccc(C)c(C)c4)co3)cc2)c1	33
Nc1nc(-c2cc3cc(Cl)ccc3o2)cs1	61
Cc1ccc(NC(=O)c2cncc(NS(=O)(=O)c3ccc(Br)cc3)c2)c(C)c1	-35
CC(=O)N1CCC(c2nnc3ccc(C(=O)CC4CCOCC4)cn23)C1 (centres undefined)	1
Cc1ncc(-c2ccncc2C)c(C2CCC(CNC(=O)c3oc(C)nc3C)CC2)n1 (centres undefined)	-32
CCCn1nccc1C(=O)NCc1cc(F)cc2c(C)c(C)[nH]c12	-33
CCOc1ccc(CNC(=O)c2nnn(Cc3nc(-c4cccc(C)c4)oc3C)c2C)cc1	-34
CC(=O)Nc1ccc(Cl)cc1-c1cccc(C(C)=O)c1	-10
COCC(C)(C)C(=O)N1CCc2[nH]nc(-c3ccc(F)c(F)c3)c2C1	-7
C=CC(=O)N1CCC[C@@H](n2nc(-c3ccc(Oc4ccccc4)cc3)c3c(N)ncnc32)C1	-79*
CN(CC1COCCO1)c1nc(-c2cccnc2)nc2c1cnn2C (centres undefined)	-12
CC(C)(C)c1cnc(CSc2cnc(NC(=O)C3CCNCC3)s2)o1	-72*
CC[C@@H](C(=O)O)C1CC[C@H](C)C([C@@H](C)[C@H](O)[C@H](C)C(=O)[C@H](CC)C2O[C@]3(C=C[C@@H](O)[C@]4(CC[C@@](C)(C5CC[C@](O)(CC)[C@H](C)O5)O4)O3)[C@H](C)C[C@@H]2C)O1 (some centres undefined)	-79*!
O=C1Cc2cc(Cl)ccc2N1	10
COc1cccc(CN2CCCC(c3ccc4c(NCc5cccc(C)n5)n[nH]c4n3)C2)c1 (centres undefined)	-83*
SMILES	Tgondii IFNg
C[C@H](CO)N1C[C@H](C)[C@H](CN(C)C(=O)c2cc(-c3ccccc3)on2)OCc2cnnn2CCCC1=O	-76*
COCCN1C(=O)CCc2cc(NS(=O)(=O)c3ccc(C)cc3)ccc21	39
COC(=O)C1=C(C)NC(C)=C(C(=O)OCCN2CCN(C(c3ccccc3)c3ccccc3)CC2)C1c1cccc([N+](=O)[O-])c1 (centres undefined)	-84*!
COc1ccc(-c2nn3c(Cn4nnc5ccccc54)nnc3s2)cc1	7
CCOc1cccc(-c2noc(-c3c(O)c4cc(F)ccc4n(CC)c3=O)n2)c1	57
Cc1ccc2[nH]cc(CCN3CC(C(=O)NC4CCCCCCC4)CC3=O)c2c1 (centres undefined)	136
Cc1oc(-c2ccc(C(F)(F)F)cc2)nc1CN(C)Cc1nc2ccccc2s1	-1
CCOc1ccc(-c2ccccc2NC(=O)C2CC2)cc1	23
CC1Cc2cc(CN(C)C(=O)CCc3ccc4c(c3)n(C)c(=O)n4C)ccc2O1 (centres undefined)	0
Cc1onc(-c2ccccc2)c1CNC(=O)c1ccccc1	29
CCOc1ccc(NC(=O)C(=O)NCCc2sc(-c3cccc(F)c3)nc2C)cc1	6
Nc1c(C(=O)Nc2nnc(-c3ccccc3)s2)sc2nc3c(cc12)CCC3	45
COc1ccc(-c2nc(NCCCN3CCN(C)CC3)c3ccccc3n2)cc1	-51
CC(C)(C)Cn1c(N)nc2ccc(-c3[nH]c(C(C)(C)C)nc3-c3ccc(F)cc3)nc21	-83*
Cc1cnn(Cc2nc(-c3ccc(NC(=O)c4cc(F)cc(F)c4)cc3)oc2C)c1	87
O=C(NCc1nc(-c2ccncc2)n[nH]1)c1cccs1	-94*
COC(=O)[C@@H]1C[C@@H](N(C)C)CN1CC1=Cc2cccc(OC)c2OC1	6
COc1ccc(CC(=O)N2CCc3nc(-c4ccc(F)cc4)nc(C)c3CC2)cc1	-8
C[C@@H]1CN([C@@H](C)CO)C(=O)c2cccc(NS(=O)(=O)c3ccc(F)cc3)c2O[C@H]1CN(C)Cc1ccc(Cl)c(Cl)c1	-64
OC[C@H]1O[C@@H](n2cnc3c(Nc4ccccc4)ncnc32)[C@H](O)[C@@H]1O	-83*
c1ccc(CNc2ncnc3ccccc23)cc1	-15
Cc1ccc(C2c3[nH]c4ccccc4c3CCN2C(=O)c2ccc(N(C)C)cc2)cc1 (centres undefined)	-119*
CCc1nc(SCC(=O)Nc2c(C)cccc2C)c2oc3ccccc3c2n1	57
CC(=O)N1CCC2(C(=O)Nc3ccccc3)CC2C1 (centres undefined)	59
Cc1nc(-c2ccccc2)c(C(=O)N2CCCC3(CC2)CNC(=O)O3)s1 (centres undefined)	-6
Cc1ccc(NC(=O)CC(=O)NCc2ccc(CN3CCCC3)cc2)cc1	-21

Screens deposited in PubChem BioAssay by Broad Institute.
